{
  "source": "PubChem BioAssay AID1347416",
  "about": "(National Center for Advancing Translational Sciences (NCATS), 2020)",
  "note": "Among all 4,100 compounds or so, about 1,600 (39%) were called active. About 25% were inconclusive and are not listed. The call rests on the fitted dose curve; in most records, active means well fitted inhibition curve with a large enough effect; inconclusive means small, poorly fitted or top-dose-only effect; inactive means no such curve, though single readings can be large or run the other way. This is one part of the list. On the % scale 0 is the no-effect control and ±100 the full control effect; potency means the concentration at half of the fitted maximal effect.",
  "data": [
    {"assay": "qHTS Validation assay for Inhibitors of Plasmodium falciparum Dd2 growth in vitro; further: nearly all actives have a fitted effect of over 70% in size", "settings": "P. falciparum Dd2 in RBCs, SYBR Green growth, 72 h; series mostly up to 28.7 µM; activity change, negative = inhibition: at the top concentration", "how_it_was_run": "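P. falciparum Dd2-infected red blood cells (2.5% hematocrit, 0.3% parasitemia) grown 72 h at 37 °C under 5% O2 with compounds in a titration, 29 uM to 0.5 nM final. Growth read as SYBR Green-1 fluorescence after ~16 h lysis; artesunate 300 nM as positive control.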", "values": [
      {"smiles": "COC(CSc1nc(N)c2c3c(sc2n1)CN(C)CC3)OC", "activity change, negative = inhibition": "3.33% (inactive)"},
      {"smiles": "COc1cc2c(cc1CNc1ncncn1)CCC2", "activity change, negative = inhibition": "39.6% (inactive)"},
      {"smiles": "CCCCCn1c(=O)[nH]c2cc(C(=O)NCc3ccc(OC)cc3)ccc2c1=O", "activity change, negative = inhibition": "0.541% (inactive)"},
      {"smiles": "Cc1ccc2nc(CCc3ccc(N)cc3)[nH]c2c1", "activity change, negative = inhibition": "19.4% (inactive)"},
      {"smiles": "CCC1CCCCN1CCCNC(=O)c1ccc2c(c1)sc1nc(-c3ccc(F)cc3)cn12", "note": "(stereo not drawn)", "Potency": "1.5 µM (active)"},
      {"smiles": "O=C(Nc1ccccc1)[C@H]1O[C@H](CCN2CCN(c3ccc(F)cc3)CC2)CC[C@@H]1O", "Potency": "10.9 µM (active)"},
      {"smiles": "CCC(=O)N1CCc2cc(Br)cc(S(=O)(=O)C3(C(=O)OC)CC3)c21", "Potency": "3.76 µM (active)"},
      {"smiles": "CCn1cc(C(=O)N2CCN(c3ccc(OC)cc3)CC2)c(=O)c2cc(S(=O)(=O)N3CCOCC3)ccc21", "activity change, negative = inhibition": "32.5% (inactive)"},
      {"smiles": "c1ccc(-c2noc(-c3ccn4c(CN5CCSCC5)nnc4c3)n2)cc1", "activity change, negative = inhibition": "4.68% (inactive)"},
      {"smiles": "COc1ccc(C(CCN2CCN(c3ccccc3)CC2)c2c(O)cc(OC)cc2OC)cc1", "note": "(stereo not drawn)", "Potency": "0.944 µM (active)"},
      {"smiles": "O=C(c1cccc(O)c1)N1CC=C(c2cnc3cnc(-c4ccccc4)cn23)CC1", "Potency": "9.68 µM (active)"},
      {"smiles": "COc1ccc(CN2C[C@H]3CN(Cc4c[nH]c5ccccc45)CCN3C2=O)cc1", "Potency": "3.85 µM (active)"},
      {"smiles": "CCOC(=O)C1=Nc2ccccc2C1=[N+]=[N-]", "Potency": "4.22 µM (active)"},
      {"smiles": "COCCn1c(=O)n([C@H]2CCCN(C(=O)CC3CCCCC3)C2)c2ncccc21", "activity change, negative = inhibition": "8.85% (inactive)"},
      {"smiles": "C/C(=N\\NC(=O)c1ccccc1OCc1ccc(F)cc1)c1ccccn1", "Potency": "4.73 µM (active)"},
      {"smiles": "O=C(Nc1ccc(F)c(F)c1)c1ccc(=O)n(Cc2ccc(F)cc2)c1", "activity change, negative = inhibition": "3.37% (inactive)"},
      {"smiles": "Cc1sc2ncnc(SC(C)C(=O)N3c4ccccc4Sc4ccccc43)c2c1C", "note": "(stereo not drawn)", "activity change, negative = inhibition": "-2.6% (inactive)"},
      {"smiles": "CCc1noc(-c2nc(-c3ccc(OC)c(OC)c3)no2)n1", "activity change, negative = inhibition": "28.2% (inactive)"},
      {"smiles": "Oc1ccc(Cl)cc1CNCC1CCCCC1", "Potency": "4.22 µM (active)"},
      {"smiles": "CCCc1noc(-c2cn(C3CCN(C(=O)c4ccc(OC)cc4C)CC3)nn2)n1", "activity change, negative = inhibition": "-20.5% (inactive)"},
      {"smiles": "CN(C)c1cc(=O)c2ccnc(N3CCN(c4ccccn4)CC3)c2o1", "activity change, negative = inhibition": "12.8% [at 43.1 µM] (inactive)"},
      {"smiles": "Oc1c(C(Nc2ccccn2)c2ccccc2F)ccc2cccnc12", "note": "(stereo not drawn)", "Potency": "9.44 µM (active)"},
      {"smiles": "Cc1cccc(Oc2nc(-c3ccncc3)nc3ccccc23)c1", "Potency": "7.5 µM (active)"},
      {"smiles": "CC(C)c1ccc(OCC(=O)NC2CCCC2)cc1", "activity change, negative = inhibition": "-28.4% (inactive)"},
      {"smiles": "Cc1ccc(CSCc2ccc(C(=O)NC3CC3)o2)cc1", "Potency": "2.66 µM (active)"},
      {"smiles": "Cc1cccc(CNC(=O)c2nnn3cc(C)[nH]c(=O)c23)c1", "activity change, negative = inhibition": "13.4% (inactive)"},
      {"smiles": "COCCN1C(=O)c2ccccc2C(C(=O)Nc2nc3ccccc3[nH]2)C12CCCCC2", "note": "(stereo not drawn)", "Potency": "4.73 µM (active)"},
      {"smiles": "Cc1cccc(CC(=O)N2CCC3(CC2)CC(O)CCO3)c1", "note": "(stereo not drawn)", "activity change, negative = inhibition": "22.4% (inactive)"},
      {"smiles": "Cc1c(O)c(CN(C)C)cc2c1oc(=O)c1ccccc12", "Potency": "4.22 µM (active)"},
      {"smiles": "COc1cc(Cc2cnc(N)nc2N)cc(OC)c1OC", "activity change, negative = inhibition": "-3.03% (inactive)"},
      {"smiles": "CCN(CC)CCNC(=O)c1ccc(NC(=O)c2cccc(S(=O)(=O)N3CCc4ccccc43)c2)cc1", "Potency": "5.31 µM (active)"},
      {"smiles": "OC(Cc1ccncc1)(c1ccccc1)c1ccccc1", "activity change, negative = inhibition": "-3.46% (inactive)"},
      {"smiles": "CCCN1CCN(CCCNC(=O)c2ccc3c(c2)sc2nc(-c4ccc(OC)cc4)cn23)CC1", "Potency": "4.73 µM (active)"},
      {"smiles": "CCC(C)c1ccc(NC(=O)c2cccnc2)cc1", "note": "(stereo not drawn)", "activity change, negative = inhibition": "-5.75% (inactive)"},
      {"smiles": "COc1ccc(N2C(N)=NC(N)=NC23CCCC3)cc1", "activity change, negative = inhibition": "-11.4% (inactive)"},
      {"smiles": "CCOC(=O)C1(Cc2ccc(Cl)cc2)CCN(Cc2ccc(OC)cc2O)CC1", "Potency": "0.188 µM (active)"},
      {"smiles": "COc1ccc(/C(C)=N/NC(=S)NCCc2ccccc2)c(O)c1", "Potency": "3.35 µM (active)"},
      {"smiles": "Cc1cnc(CCNC(=O)Cn2c(=O)oc3ccccc32)n1C1CC1", "activity change, negative = inhibition": "-13.1% (inactive)"},
      {"smiles": "CC(C)c1nc2c(c(-c3ccc(O)cc3)n1)CCN(Cc1ccc(OC(F)(F)F)cc1)CC2", "Potency": "2.99 µM (active)"},
      {"smiles": "CCOc1ccccc1C1NC(=O)N(CC(=O)Nc2ccc(OC)cc2)C2=C1C(=O)OC2", "note": "(stereo not drawn)", "activity change, negative = inhibition": "-4.47% (inactive)"},
      {"smiles": "COc1cnc(-c2ccccn2)nc1Oc1ccc(C(C)(C)C)cc1", "activity change, negative = inhibition": "66.3% (inactive)"},
      {"smiles": "Cc1ccnc(NS(=O)(=O)c2ccc(NC(=O)C(C)(C)C)cc2)n1", "activity change, negative = inhibition": "46% (inactive)"},
      {"smiles": "COc1ccc(C(=O)N[C@@H]2CN(Cc3cccc(OC)c3)CCC[C@H]2O)cc1", "Potency": "10.9 µM (active)"},
      {"smiles": "COc1ccc2c(c1)c(=O)c(S(=O)(=O)c1ccc(F)cc1)cn2CC(=O)Nc1ccc(C)cc1C", "activity change, negative = inhibition": "32.9% (inactive)"},
      {"smiles": "Cc1ccccc1C(=O)N1CCC2(CC1)NC(=O)N(c1ccc(F)cc1)N2", "activity change, negative = inhibition": "-26.7% (inactive)"},
      {"smiles": "Cc1cccc(CNC(=O)c2cc3c(N4CCSCC4)nc(C)cn3n2)c1", "activity change, negative = inhibition": "-2.01% (inactive)"},
      {"smiles": "O=[N+]([O-])c1ccc(S(=O)(=O)N2CCn3cccc3C2c2ccc(Br)cc2)cc1", "note": "(stereo not drawn)", "Potency": "5.96 µM (active)"},
      {"smiles": "Cc1ccc(NC(=O)c2c(NC(=O)c3ccco3)sc3c2CCC(C(C)(C)C)C3)c(C)c1", "note": "(stereo not drawn)", "activity change, negative = inhibition": "11.1% (inactive)"}
    ]}
  ]
}
